# Measured values taken from the supplement of paper PMC12494721.
# Where a name gives a salt, the structure may show the parent alone.
# Experiments:
# Settings in all cases: 20 µM; incubation time: 27 h, anaerobic, 37 °C;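 for the amine columns active = adjusted P below 0.05 in both replicates with a change the same way and a mean fold change under 0.8 or over 1.25; inactive = the rest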
# [1] = system: Clostridium sporogenes DSM 1664; assay: growth (OD595) fold change vs plate DMSO controls (fold change (ratio)); higher = more growth
# Method in brief: (§1)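 The 96-well mGAM cultures had been kept anaerobic for 27 h at 37 °C before being shaken and read at 595 nm. Blank subtraction, compound background correction with 20 µM compound solutions in water, and a calibration factor of 5 turned the readings into OD. Growth is given as the fold change versus the median of plate DMSO controls. Fold changes above 1.5 were set to NA, and the values are means of 2 biological replicates.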
# [2] = system: Escherichia coli IAI1; assay: as above
# Method in brief: as §1
# [3] = system: Klebsiella aerogenes DSM 30053; assay: as above
# Method in brief: as §1
# [4] = system: Ruminococcus gnavus DSM 108212; assay: as above
# Method in brief: as §1
# [5] = system: Klebsiella aerogenes DSM 30053; assay: fold change of Histamine concentration vs plate DMSO controls (fold change (ratio)); higher = more amine produced, active = hit call of the paper (significant change in both replicates, either direction)
# Method in brief: (§2)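 Amine values are fold changes relative to DMSO-only wells on the same plate. They derive from 27 h, 37 °C anaerobic mGAM cultures of four gut bacterial strains in 80 µL wells, dosed at 20 µM final, or 50 µM final for sweeteners. Extraction of the whole culture, LC–triple-quadrupole MS in dynamic MRM mode, external calibration curves and within-batch drift correction were used, with 2 biological replicates averaged.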
# [6] = system: Clostridium sporogenes DSM 1664; assay: fold change of Tryptamine concentration vs plate DMSO controls (fold change (ratio)); higher = more amine produced, active = hit call of the paper (significant change in both replicates, either direction)
# Method in brief: as §2
# [7] = system: Ruminococcus gnavus DSM 108212; assay: as above
# Method in brief: as §2
# [8] = system: Escherichia coli IAI1; assay: fold change of Putrescine concentration vs plate DMSO controls (fold change (ratio)); higher = more amine produced, active = hit call of the paper (significant change in both replicates, either direction)
# Method in brief: as §2
# [9] = system: Klebsiella aerogenes DSM 30053; assay: as above
# Method in brief: as §2
# [10] = system: Escherichia coli IAI1; assay: fold change of Cadaverine concentration vs plate DMSO controls (fold change (ratio)); higher = more amine produced, active = hit call of the paper (significant change in both replicates, either direction)
# Method in brief: as §2
# [11] = system: Klebsiella aerogenes DSM 30053; assay: as above
# Method in brief: as §2
# [12] = system: Ruminococcus gnavus DSM 108212; assay: fold change of 2-Phenylethylamine concentration vs plate DMSO controls (fold change (ratio)); higher = more amine produced, active = hit call of the paper (significant change in both replicates, either direction)
# Method in brief: as §2
Compound,growth [1],growth [2],growth [3],growth [4],fold change of Histamine concentration [5],fold change of Tryptamine concentration [6],fold change of Tryptamine concentration [7],fold change of Putrescine concentration [8],fold change of Putrescine concentration [9],fold change of Cadaverine concentration [10],fold change of Cadaverine concentration [11],fold change of 2-Phenylethylamine concentration [12]
CC(C)CC(N(C)C)C1(c2ccc(Cl)cc2)CCC1 (stereo unspecified) [Sibutramine hydrochloride],0.99,1,1.01,0.908,1.05 (inactive),0.976 (inactive),0.985 (inactive),1.01 (inactive),0.999 (inactive),0.984 (inactive),0.989 (inactive),1 (inactive)
CCOP(=S)(OCC)Oc1cc(C)nc(C(C)C)n1,0.996,1.01,0.998,1.15,1.04 (inactive),1.03 (inactive),0.997 (inactive),1 (inactive),1 (inactive),1.01 (inactive),1 (inactive),1 (inactive)
Oc1ccc(Cl)cc1Cc1cc(Cl)ccc1O,0.8,0.854,0.898,0.861,1.12 (inactive),0.557 (inactive),0.513 (active),1.15 (inactive),0.996 (inactive),1.66 (active),0.986 (inactive),0.605 (inactive)
CN1[C@@H]2CC[C@H]1C[C@@H](OC1c3ccccc3CCc3ccccc31)C2 [Deptropine citrate],0.826,1,0.992,0.954,1.06 (inactive),1.17 (inactive),0.877 (inactive),1.04 (inactive),1.02 (inactive),1.11 (inactive),0.999 (inactive),0.928 (inactive)
C[C@]12C/C(=C/O)C(=O)C[C@@H]1CC[C@@H]1[C@@H]2CC[C@@]2(C)[C@H]1CC[C@]2(C)O [Oxymetholone],1.21,1.01,1,1.16,0.984 (inactive),0.861 (inactive),0.223 (active),1.02 (inactive),1.02 (inactive),1 (inactive),1.01 (inactive),0.271 (active)
C[N+]1(C)CCOC(O)(c2ccc(-c3ccc(C4(O)C[N+](C)(C)CCO4)cc3)cc2)C1 (stereo unspecified) [Hemicholinium bromide],1.04,0.992,1.2,1.27,0.912 (inactive),1.18 (inactive),1.06 (inactive),1.01 (inactive),0.995 (inactive),0.928 (inactive),1.02 (inactive),1.07 (inactive)
COc1ccc(CN2CCNCC2)c(OC)c1OC [Trimetazidine dihydrochloride],0.945,0.975,0.973,1.15,1.12 (inactive),1.05 (inactive),1.03 (inactive),0.973 (inactive),1.02 (inactive),1.01 (inactive),0.971 (inactive),1.03 (inactive)
COP(=S)(OC)Oc1nc(Cl)c(Cl)cc1Cl,1.02,0.989,1.02,1.01,1.03 (inactive),0.986 (inactive),0.898 (inactive),0.986 (inactive),1.02 (inactive),0.99 (inactive),0.991 (inactive),0.866 (inactive)
COCC(C)N(C(=O)CCl)c1c(C)csc1C (stereo unspecified),1.06,1.02,1.03,0.986,0.989 (inactive),1.02 (inactive),0.991 (inactive),1.01 (inactive),1.01 (inactive),0.953 (inactive),1.04 (inactive),0.941 (inactive)
ClC1C(Cl)C(Cl)C(Cl)C(Cl)C1Cl (stereo unspecified),1.06,1,1,1.14,0.984 (inactive),0.972 (inactive),0.98 (inactive),1 (inactive),1 (inactive),1.02 (inactive),0.994 (inactive),0.979 (inactive)
O=C(CCCN1CCC(n2c(=O)[nH]c3ccccc32)CC1)c1ccc(F)cc1 [Benperidol],1.07,0.943,0.941,0.827,1 (inactive),1.01 (inactive),1.03 (inactive),0.998 (inactive),1.02 (inactive),1.02 (inactive),1.02 (inactive),1.05 (inactive)
CCCSP(=O)(OCC)Oc1ccc(Br)cc1Cl (stereo unspecified),0.919,0.968,1.03,0.964,1.01 (inactive),1.03 (inactive),0.941 (inactive),1 (inactive),1.02 (inactive),1.03 (inactive),0.995 (inactive),0.9 (inactive)
CCCN(CCC)N=O [NDPA (N-nitrosodipropylamine)],0.977,0.974,0.99,0.958,1.01 (inactive),1.03 (inactive),1.06 (inactive),0.969 (inactive),0.982 (inactive),0.874 (inactive),1.01 (inactive),1.07 (inactive)
